Source: PubChem
BAZ2B block: BAZ2B (human) inhibition. Q9UIF8. AlphaScreen BAZ2B-H3K14Ac peptide displacement. Potency, µM (doses to about 114 µM), for the others: at the top dose activity change, negative = inhibition, most hits filed as inhibitors. actives 4.4% (n = 360,000). AID 504333; further: on the % scale 0 is the no-effect control and ±100 the full control effect; nearly all actives have a fitted effect of over 60% in size
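AlphaScreen luminescence quantifies BAZ2B engagement of H3K14Ac peptide; the protein and biotinylated peptide are both at 50 nM final, buffer PBS pH 7.4 with 0.01% Tween-20, all steps at room temperature.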
HP1b chromo inh: blocks HP1-beta chromodomain binding to methylated histone tails | Potency, µM (top dose mostly 114 µM), for inactives: top-dose activity change, negative = inhibition, most hits filed as inhibitors | AlphaScreen HP1-beta / biotin-H3K9me3 peptide binding | actives 0.56% (n = 390,000) | P83916; further: nearly all actives have a fitted effect of over 70% in size
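AlphaScreen: HP1-beta (50 nM) preformed 30 min with biotin-H3(1-18)K9me3 peptide (50 nM) in PBS pH 7.4, 0.01% Tween-20. Compound added for 30 min at RT, then streptavidin donor/nickel chelate acceptor beads (10 ug/mL) for 30 min.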
JMJD2A Tudor: inhibitors of human JMJD2A Tudor domain. AlphaScreen JMJD2A-Tudor / H3K4me3 peptide binding. O75164. Potency, µM (titrated, usually from 114 µM), inactives show at the highest dose activity change, negative = inhibition, usual class: inhibitors. actives 4.4% (n = 390,000); further: on the % scale 0 is the no-effect control and ±100 the full control effect; nearly all actives have a fitted effect of over 50% in size
PLK1 PBD inh: PLK1 (human) polo-box domain binding inhibition; P53350; Plk1 PBD binding of FITC phosphopeptide, fluorescence polarization; Potency, µM, inactives show max response, negative = inhibition, hits mostly inhibitors; actives 2.8% (n = 360,000); AID 720504; further: series mostly up to about 57 µM; on the % scale 0 is the no-effect control and ±100 the full control effect; nearly all actives have a fitted effect of over 65% in size
Target sequence (P53350 whole entry, looked up, the tested form may be a part): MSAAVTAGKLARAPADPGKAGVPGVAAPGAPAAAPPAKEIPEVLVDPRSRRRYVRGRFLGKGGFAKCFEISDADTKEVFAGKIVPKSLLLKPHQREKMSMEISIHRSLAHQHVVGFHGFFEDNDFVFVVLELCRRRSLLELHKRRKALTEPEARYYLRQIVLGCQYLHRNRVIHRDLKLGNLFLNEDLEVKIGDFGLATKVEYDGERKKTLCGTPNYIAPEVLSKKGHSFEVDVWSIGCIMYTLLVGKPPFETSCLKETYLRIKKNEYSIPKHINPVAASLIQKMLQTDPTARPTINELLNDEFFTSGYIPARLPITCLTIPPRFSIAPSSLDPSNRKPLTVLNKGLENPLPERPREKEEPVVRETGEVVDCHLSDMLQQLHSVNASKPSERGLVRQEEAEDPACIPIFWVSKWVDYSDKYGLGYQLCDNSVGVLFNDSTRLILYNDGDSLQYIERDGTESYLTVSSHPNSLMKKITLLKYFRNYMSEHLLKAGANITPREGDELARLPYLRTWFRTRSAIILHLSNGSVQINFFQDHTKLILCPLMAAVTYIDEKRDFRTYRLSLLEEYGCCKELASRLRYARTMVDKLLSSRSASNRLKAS
VDR inhibitor: blocks the human vitamin D receptor; VDR-SRC2-3 peptide fluorescence polarization, 2 h; Potency, µM, without a hit: max response, negative = inhibition, actives largely listed as inhibitors; actives 0.93% (n = 400,000); AID 504847; further: on the % scale 0 is the no-effect control and ±100 the full control effect
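The screen uses fluorescence polarization to detect compounds that interfere with recruitment of the SRC2-3 coactivator peptide to VDR; plates are read after 2 h at room temperature.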
G9a inh: inhibitors of human histone lysine methyltransferase G9a; Q96KQ7; G9a H3K9 monomethylation, AlphaScreen, 2 h; Potency, µM (top dose mostly 102 µM), for inactives: top-dose activity, negative = inhibition, most hits filed as inhibitors; actives 8.8% (n = 350,000); further: on the % scale 0 is the no-effect control and ±100 the full control effect; nearly all actives have a fitted effect of over 75% in size
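Enzyme 20 nM + cpd, 15 min RT; add b-H3K9 pep 500 nM / SAM 20 uM; 2 h RT; anti-H3K9me1 Ab 0.5 ug/mL + SA donor / anti-rabbit acceptor beads 20 ug/mL each, 10 min; AlphaScreen read.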
Active calls of the source: *; ? = inconclusive; nt = not tested or not shown; [ ] = remark or other dose. An excerpt weighted towards active compounds, which were near 11% of everything screened. The call rests on the fitted dose curve; in most records, active means well fitted curve in the direction sought with a large enough effect; inconclusive means small, poorly fitted or top-dose-only effect, or another doubt; inactive means no such curve, though single readings can be large; an effect the other way counts as inactive or inconclusive. Potency means the concentration at half of the fitted maximal effect.

SMILES	BAZ2B block	HP1b chromo inh	JMJD2A Tudor	PLK1 PBD inh	VDR inhibitor	G9a inh
O=C(COC(=O)c1cc(=O)[nH]c2ccc(Br)cc12)c1ccccc1	-1%	22%	-12%	0%	13%	-3%
C/C(=N\NC(=O)C(=O)Nc1ccc(C)c(Cl)c1)c1ccncc1	11%	31%	8%	-7%	-16%	26%[59 µM]
CC1CN(C(=S)NC(=O)c2ccccc2)CC(C)O1 (stereo not drawn)	-38%	24%	-25%	-6%	-21%	71µM*
Clc1cccc(Nc2nc(N3CCOCC3)nc(N3CCOCC3)n2)c1	-18%[57.1 µM]	57%	-7%	-2%	-2%	50µM*
Cc1ccccc1-c1cccc([C@@H]2C[C@H]3[C@H](CON3C)CN2Cc2cc(Cl)cc(Cl)c2)c1	nt	29%	-22%	-2%	0%	nt
O=C(Nc1cc(Cl)ccc1-n1cncn1)c1cccs1	7%	19%	-13%	-6%	-25%	45µM*
CC1CC(C)CN(CCCOc2ccccc2[N+](=O)[O-])C1 (stereo not drawn)	-30%	?	32µM*	-11%	3%	14µM*
CC(=O)c1c(C)[nH]c(C(=O)CN2C(=O)NC(C)(c3ccc(C)cc3)C2=O)c1C (stereo not drawn)	?	34%	-9%	0%	-20%	11%
O=C(CCCSc1nc2ccccc2[nH]1)N1CCN(c2ccccc2)CC1	-37%	9%	-34%	-14%	4%	45µM*
Cc1cc(OCC(=O)NCCN2CCOCC2)c2c(C)c(C)c(=O)oc2c1	-21%	15%	-14%	-9%	-14%	3%
CCc1ccc(N2C=C(C(=O)OC)C(c3cccc4ccccc34)C(C#N)=C2N)cc1 (stereo not drawn)	nt	nt	nt	-2%	nt	nt
O=S(=O)(Nc1ccc(F)cc1)N1CCOCC1	21%	28%	6%	3%	-7%	-1%[59 µM]
O=C(c1cc(C(F)(F)F)cc(C(F)(F)F)c1)N1CCC2(CC1)CN(c1ccccn1)C2	nt	nt	nt	nt	2%	7%[12.7 µM]
O=C(Nc1cc([N+](=O)[O-])ccc1Cl)C(Sc1ccccc1)c1ccccc1 (stereo not drawn)	-38%	?	79µM*	-11%	2%	-9%[59 µM]
Cc1cc(C)nc(Nc2nc(-c3ccccc3)cs2)n1	-2%	21%	-10%	-2%	-6%	nt
CCC(=O)Nc1cc(C)c(NC(=O)C23CC4CC(CC(C4)C2)C3)cn1	13%	51%	1%	-9%	-12%	1.1µM*
COc1cccc2cc(C(=O)NCCc3c[nH]c4ccccc34)c(=O)oc12	-37%	?	?	12µM*	-24%	?
Nc1ccc2nn(-c3ccc(F)cc3)nc2c1	0%	38%	29%	-24%	-13%	28%
O=C(Nc1ccc(S(=O)(=O)Nc2nccs2)cc1)c1ccc(F)cc1	-3%	5%	-8%	0%	-12%	-8%[59 µM]
O=C(CCc1nc2ccccc2[nH]1)N1CCc2ccccc2C1	5%	14%	-21%	?	-24%	89µM*
Cc1oc(-c2ccccc2)cc1C(=O)Nc1cccc(/C=C\C(=O)O)c1	-35%	12%	-22%	-23%	-3%	45µM*
Cc1ccccc1-c1nc2c(=O)n(C)c(=O)nc-2n(C)n1	nt	3%[57 µM]	-18%[57.1 µM]	nt	-22%	nt
O=C(NCc1ccccn1)c1ccc2c(=O)n(CCc3ccccc3)c(=O)[nH]c2c1	-21%	74%	-11%	17%	8%	?
Cc1cccc(OCCNc2cc(N3CCN(C)CC3)ccc2[N+](=O)[O-])c1	?	50µM*	40µM*	-2%	23%	17%[59 µM]
COc1cccc(NC(=O)CCN2CCN(c3ccccc3F)CC2)c1	2%	28%	-26%	1%	7%	10%[59 µM]
O=c1c(-c2ccc(F)cc2)nc2cncnc2n1Cc1ccc(F)cc1	nt	nt	nt	nt	4%	7%[0.501 µM]
